Only some compounds are listed: those with a hit (about 3.8% of all), similar ones and a draw of the others.
Jurkat NFkB inh = lowers PMA/ionomycin-induced NF-kB signal in Jurkat cells. PMA/ionomycin-induced NF-kB luciferase reporter, luminescence. inhibition, % at 4 µM. 330,000 tested, 0.53% active; in the data active = inhibition above about 50%
697 NFkB inh = inhibitors of the PMA/ionomycin-induced NF-kB reporter in 697 B cells; AID 435022; inhibition, % at 4 µM; 330,000 tested, 0.33% active; 697 B-cell NF-kB luciferase reporter, 16 h; in the data active = inhibition above about 35%
Shn3 inh set2 = inhibitors of Schnurri-3 3'UTR reporter in osteoblasts. Clone20 osteoblast Shn3 3'UTR firefly luciferase, 24 h. 360,000 tested, 0.52% active. inhibition, % at 12.5 µM;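 active = mean inhibition of at least 75% with every replicate also reaching 75%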;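 also: 0% = median of neutral control wells and 100% = pilot-screen positive control compound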
Gli-Sufu antag = blocks Gli-Sufu signaling in a luciferase reporter; Sufu-KO-LIGHT fibroblasts, Gli luciferase reporter luminescence; inhibition, % at 5 µM; 340,000 tested, 0.74% active; AID 588413;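 active = inhibition above about 55%, limit read from the data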;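 also: 0% = DMSO-treated cells and 100% = wells with medium but no cells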
Mdm2-MdmX inh = disrupts the human Mdm2-MdmX interaction; O15151+Q00987; SaOS-2 split-luciferase Mdm2/MdmX complementation, luminescence; inhibition, % at 8 µM; 330,000 tested, 3% active; AID 485346;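 active = inhibition of at least 50% at 8 µM in the primary screen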
Target sequence (O15151 whole entry, looked up): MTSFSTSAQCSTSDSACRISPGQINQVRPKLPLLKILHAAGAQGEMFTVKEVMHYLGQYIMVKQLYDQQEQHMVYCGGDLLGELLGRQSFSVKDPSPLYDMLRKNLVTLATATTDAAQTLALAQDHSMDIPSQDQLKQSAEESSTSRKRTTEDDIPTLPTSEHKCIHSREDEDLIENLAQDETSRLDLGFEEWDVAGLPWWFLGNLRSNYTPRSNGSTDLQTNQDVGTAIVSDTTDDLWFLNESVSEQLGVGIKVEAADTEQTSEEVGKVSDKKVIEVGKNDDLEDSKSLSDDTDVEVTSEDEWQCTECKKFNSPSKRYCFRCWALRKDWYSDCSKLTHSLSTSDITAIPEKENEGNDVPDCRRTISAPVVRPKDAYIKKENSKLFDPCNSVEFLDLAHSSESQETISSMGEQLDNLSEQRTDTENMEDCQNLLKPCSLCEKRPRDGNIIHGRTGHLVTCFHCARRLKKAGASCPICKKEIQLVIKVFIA
Target sequence (Q00987 whole entry, looked up): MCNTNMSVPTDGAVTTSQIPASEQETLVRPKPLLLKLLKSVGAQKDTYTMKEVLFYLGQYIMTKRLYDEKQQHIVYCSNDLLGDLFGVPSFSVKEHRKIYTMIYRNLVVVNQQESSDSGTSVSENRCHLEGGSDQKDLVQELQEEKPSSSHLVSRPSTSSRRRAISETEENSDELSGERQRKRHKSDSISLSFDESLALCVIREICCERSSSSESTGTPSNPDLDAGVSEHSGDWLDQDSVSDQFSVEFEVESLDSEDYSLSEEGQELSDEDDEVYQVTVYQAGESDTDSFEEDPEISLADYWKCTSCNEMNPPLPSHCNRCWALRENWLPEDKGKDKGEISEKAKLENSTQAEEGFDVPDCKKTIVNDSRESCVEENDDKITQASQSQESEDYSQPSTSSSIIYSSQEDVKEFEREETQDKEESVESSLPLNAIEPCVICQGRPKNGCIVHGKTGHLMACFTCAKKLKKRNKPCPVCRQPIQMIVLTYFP
Mdm2 MdmX conf = confirmation of human Mdm2/MdmX interaction inhibitors; shares compounds with Mdm2-MdmX inh; Mdm2-MdmX binding, luminescent assay; inhibition, % at 8 µM; 10,000 tested, 55% active; in the data active = inhibition above about 40%
Full FLuc ctr = inhibits full-length luciferase, flagging false Mdm2/MdmX hits | shares compounds with Mdm2-MdmX inh | SaOS-2 full-length luciferase counterscreen, luminescence | inhibition, % at 8 µM | 6,200 tested, 77% active;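 active = mean inhibition at 8 µM reaching about 37%, which flags the compound as non-specific, limit read from the data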;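 also: p53-null SaOS-2 cells with luciferase driven by a doxycycline-inducible promoter; compound on cells about two nights before reading with doxycycline added after day one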
* hit, by the source's call; ? = inconclusive; . = no result given.

SMILES	Jurkat NFkB inh	697 NFkB inh	Shn3 inh set2	Gli-Sufu antag	Mdm2-MdmX inh	Mdm2 MdmX conf	Full FLuc ctr
N#CC1=C(N)N2C(=C(C#N)C1c1cccc(Br)c1)Nc1ccccc12 (stereo not given)	7.3	16.9	87.7*	46.8	100.4*	44.0*	40.2*
COc1cc(CNC(=O)c2cc(-c3cc(F)ccc3OCC3CCCO3)n[nH]2)cc(OC)c1 (stereo not given)	.	.	22.2	.	.	.	.
Cc1cccc(/C(N)=N/OC(=O)c2cccc3ccccc23)c1	-20.4	-75.4	-54.1	.	100.5*	77.5*	107.9*
Cc1ccc2nsnc2c1S(=O)(=O)N(Cc1cc2cccc(C)c2[nH]c1=O)CC1CCCO1 (stereo not given)	16.0	32.6	21.2	-5.8	56.5*	46.6*	85.0*
CCOC(=O)c1c(C)[nH]c(C(=O)OCC(=O)NCc2ccc(F)cc2)c1C	-2.0	-8.4	-1.6	3.3	78.4*	12.6	.
CCn1c(=O)cc(SCC(=O)N2CCN(c3ccccc3F)CC2)c2ccccc21	3.4	-17.8	-10.2	9.3	55.8*	43.9*	85.9*
Cc1cc(Cl)ccc1C(=O)C1CCCN(C(=O)c2ccc3ncccc3c2)C1 (stereo not given)	1.9	-13.8	-2.0	25.6	34.9	.	.
Cc1ccccc1CS(=O)(=O)c1ncc(Cl)c(C(=O)Nc2ccc(F)cc2)n1	.	.	94.6*	11.8	100.0*	65.4*	52.1*
CCS(=O)(=O)c1nc(S(=O)(=O)c2ccc(C)cc2)c(N2CCC3(CC2)OCCO3)s1	4.6	0.5	10.2	-4.4	7.4	.	.
O=C(CSc1ccc(-c2ccccn2)nn1)Nc1ccc(F)c(F)c1	34.4	3.3	76.5	21.7	67.4*	43.3*	55.2*
O=C(NCC1CC1)c1cccc2c1C(=O)c1ccc(-c3ccc(OC(F)(F)F)cc3)cc1S2(=O)=O	0.2	2.4	47.0	-7.8	66.4*	8.4	.
Fc1cccc(NCCc2c[nH]c3ccccc23)n1	-23.5	-21.6	-48.4	-34.1	13.7	.	.
c1cnc2ccc(C(c3nnnn3C3CCCCC3)N3CCCCC3)cc2c1 (stereo not given)	-21.8	-18.6	4.1	5.1	-9.0	.	.
O=C(NC1CCN(Cc2ccccc2)CC1)c1cc(S(=O)(=O)Nc2ccc(F)cc2)ccc1Cl	9.6	-23.8	38.0	33.9	14.4	.	.
N#C/C(=C/c1ccc(F)cc1)c1nnc(NC(=O)c2ccccc2)s1	-5.8	-11.8	-2.6	1.1	74.2*	21.1	.
COc1cc2c(cc1OC)CN(C(=O)/C=C/c1cccs1)CC2	49.2	-68.1	-0.3	-5.7	65.5*	62.2*	59.1*
OC(COc1ccc(CNCCc2ccccc2F)cc1)CN1CCCCC1 (stereo not given)	47.7	10.2	12.4	10.7	54.8*	40.4*	54.4*
O=C(Oc1c(-c2ccccc2)c(=O)n2c3c(cccc13)CC2)c1ccc(F)cc1	-12.9	-16.7	0.4	-4.5	54.5*	17.3	.
CCCn1c(=O)n(C)c(=O)c2c(SCC(=O)Nc3cc(C)on3)nc(C(C)(C)C)nc21	8.7	-0.2	30.9	-1.5	16.9	.	.
O=C(NNC(=O)c1ccccc1OCc1ccccc1)c1ccccc1O	8.1	-38.5	57.6	13.8	64.1*	69.7*	34.8
CCN1CCN(S(=O)(=O)c2ccc(Cl)c(C(=O)N(C)Cc3ccc(Cl)cc3Cl)c2)CC1	-8.2	10.2	19.0	22.3	41.4	.	.
COc1ccc(OC)c(S(=O)(=O)N2CCCC(N3CCN(c4ccccc4)CC3)C2)c1 (stereo not given)	4.0	-28.2	32.0	33.4	3.1	.	.
COC(=O)N1CCc2c(sc(NC(=O)C3=COCCO3)c2C#N)C1	43.5	-52.8	-2.6	-4.7	55.7*	75.5*	65.7*
N#CC1CCN(C(=O)c2ccc3c(Cl)c4c(nc3c2)CCCC4)CC1	14.3	-9.5	-32.1	6.2	52.4*	-15.2	.
Cc1ccc([C@H]2N[C@]3(CCCN(Cc4ccccc4)C3=O)[C@H]3C(=O)N(C)C(=O)[C@@H]23)cc1	.	.	-2.1	.	.	.	.
SMILES	Jurkat NFkB inh	697 NFkB inh	Shn3 inh set2	Gli-Sufu antag	Mdm2-MdmX inh	Mdm2 MdmX conf	Full FLuc ctr
COc1cccc(CCN2CCC(CNS(=O)(=O)c3cc(-c4cc(C)no4)ccc3C)CC2)c1	49.4	-13.7	21.8	46.2	54.9*	49.8*	67.0*
C=CCSc1ccccc1C(=O)Nc1ncn[nH]1	-9.8	-4.4	-16.5	-7.7	28.9	.	.
CC1CC(C)CN(S(=O)(=O)CCNC(=O)c2ccc3c(c2)OCO3)C1 (stereo not given)	14.3	11.3	-6.4	-5.4	15.3	.	.
Cc1cccc(COCC(Cc2ccccc2)N2CCN(C(=O)c3ccc(Cl)c(Cl)c3)CCC2=O)c1 (stereo not given)	4.5	-7.7	-5.7	-14.9	32.9	.	.
O=C(CN1c2ccccc2Sc2ccccc21)NNC(=O)Nc1ccc(Cl)c(Cl)c1	10.3	8.0	17.9	4.7	4.6	.	.
CCC(=O)NC(c1ccc(OC)c(OC)c1)c1cc(Cl)c2cccnc2c1O (stereo not given)	.	.	?	8.3	.	.	.
O=C(O)c1ccc(NC2=C(Cl)C(=O)c3ccccc3C2=O)cc1	-1.0	-5.4	95.2*	-1.4	100.3*	91.2*	53.0*
C=C1CCC[C@]2(C)C[C@H]3OC(=O)C(CN4CC(C)OC(C)C4)[C@H]3C[C@@H]12 (stereo not given in full)	10.5	13.9	-64.0	.	35.0	.	.
Nc1ncnc2c1ncn2[C@@H]1O[C@H](CNS(=O)(=O)c2cc(S(=O)(=O)c3ccccc3)cs2)[C@@H](O)[C@H]1O	.	15.2	-19.5	5.3	36.7	.	.
Cc1sc2ncnc(NCc3ccccc3)c2c1C	30.4	-67.2	64.5	-20.6	67.4*	18.4	.
COC(=O)c1c(C)n(-c2ccccc2)c2ccc(O)cc12	7.3	9.7	19.4	-8.4	27.1	.	.
Clc1cccc2c1Sc1ccccc1CC2N1CCNCC1 (stereo not given)	6.9	-16.8	50.7	5.8	66.0*	73.1*	47.0*
CCOC(=O)C1=CN(Cc2cccc(-c3cccnc3)c2)S(=O)(=O)N(C)C1C (stereo not given)	.	-19.1	7.6	0.2	-9.3	.	.
O=C(c1cnn2c1NC(c1ccco1)CC2C(F)(F)F)N1CCN(c2cccc(Cl)c2)CC1 (stereo not given)	37.7	-21.1	32.8	1.7	58.9*	51.0*	55.9*
CC(CCN1CCC(n2nccc2NC(=O)c2ccccc2Cl)CC1)c1ccccc1 (stereo not given)	18.8	-9.8	3.0	24.6	27.7	.	.
N=c1oc2ccc3ccccc3c2cc1C(N)=S	-37.2	-3.7	1.2	6.2	86.8*	45.8*	66.3*
CCN(C[C@H]1N[C@@](CC)(C(=O)OC)[C@H]2C(=O)N(Cc3ccccc3)C(=O)[C@@H]12)S(=O)(=O)c1ccc(C(C)(C)C)cc1	14.7	10.4	13.8	-3.9	69.3*	62.0*	52.0*
CCCCn1c(N)c(N(CC(C)C)C(=O)CCNC(=O)c2ccc(Br)cc2)c(=O)[nH]c1=O	12.4	11.2	-4.2	-6.0	13.5	.	.
